Data from paper PMC11006913.
Numbering of substitutions follows the chain as printed.

Tests used:
Assay in all cases: PBM; 200 nM protein, PBS
Details in all cases: dsDNA, one strand shown
NKX2-4 [1] = molecular target: T1, NKX2-4 (Homo sapiens, UniProt Q9H2Z4 175-261, P217L)
T1 sequence: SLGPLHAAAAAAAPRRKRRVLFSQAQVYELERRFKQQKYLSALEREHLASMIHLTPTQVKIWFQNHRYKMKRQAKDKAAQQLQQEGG

NKX2-4 [2] = molecular target: T2, NKX2-4 (Homo sapiens, UniProt Q9H2Z4 175-261, T231S)
T2 sequence: T1 sequence with L43P, T57S

NKX2-4 [3] = molecular target: T3, NKX2-4 (Homo sapiens, UniProt Q9H2Z4 175-261)
T3 sequence: T1 sequence with L43P

NKX2-4 [4] = molecular target: T4, NKX2-4 (Homo sapiens, UniProt Q9H2Z4 175-261, R246Q)
T4 sequence: T1 sequence with L43P, R72Q

VENTX = molecular target: T5, VENTX (Homo sapiens, UniProt O95231 78-163, R121Q)
T5 sequence: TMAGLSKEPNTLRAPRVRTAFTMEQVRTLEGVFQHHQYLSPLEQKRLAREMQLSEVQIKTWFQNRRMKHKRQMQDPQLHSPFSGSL

NKX2-6 [5] = molecular target: T6, NKX2-6 (Homo sapiens, UniProt A6NCS4 118-204, R150C)
T6 sequence: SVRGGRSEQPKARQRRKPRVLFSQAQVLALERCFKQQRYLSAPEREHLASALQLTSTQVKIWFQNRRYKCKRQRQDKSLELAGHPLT

NKX2-6 [6] = molecular target: T7, NKX2-6 (Homo sapiens, UniProt A6NCS4 118-204)
T7 sequence: T6 sequence with C33R

PROP1 [7] = molecular target: PROP1 (Homo sapiens, UniProt O75360 56-141)
PROP1 [8] = molecular target: PROP1 (Homo sapiens, UniProt O75360 56-141, R99H)
PROP1 [9] = molecular target: PROP1 (Homo sapiens, UniProt O75360 56-141, F88S)
PROP1 (Homo sapiens, UniProt O75360 56-141, F88S), sequence (O75360 56-141 F88S): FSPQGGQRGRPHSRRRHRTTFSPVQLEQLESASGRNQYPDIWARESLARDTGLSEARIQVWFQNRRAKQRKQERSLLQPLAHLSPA

PROP1 (Homo sapiens, UniProt O75360 56-141, R99H), sequence (O75360 56-141 R99H): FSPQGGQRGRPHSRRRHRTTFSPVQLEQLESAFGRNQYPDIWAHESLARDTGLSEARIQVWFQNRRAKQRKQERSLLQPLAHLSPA
PROP1 (Homo sapiens, UniProt O75360 56-141), sequence (O75360 56-141): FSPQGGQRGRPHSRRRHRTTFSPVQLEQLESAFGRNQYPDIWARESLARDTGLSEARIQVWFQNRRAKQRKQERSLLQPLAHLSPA

Sequence: AACGCTGG
- binding signal (NKX2-4 [1]): 9.65 upbm affinity estimate (log intensity, higher = more binding, comparable within an allelic series)
- binding signal (NKX2-4 [2]): 9.71 upbm affinity estimate (log intensity, higher = more binding, comparable within an allelic series)
- binding signal (NKX2-4 [3]): 9.67 upbm affinity estimate (log intensity, higher = more binding, comparable within an allelic series)
- binding signal (NKX2-4 [4]): 9.82 upbm affinity estimate (log intensity, higher = more binding, comparable within an allelic series)

Sequence: CCTGGAGC
- binding signal (NKX2-4 [1]): 9.98 upbm affinity estimate (log intensity, higher = more binding, comparable within an allelic series)
- binding signal (NKX2-4 [2]): 9.95 upbm affinity estimate (log intensity, higher = more binding, comparable within an allelic series)
- binding signal (NKX2-4 [3]): 9.96 upbm affinity estimate (log intensity, higher = more binding, comparable within an allelic series)
- binding signal (NKX2-4 [4]): 9.94 upbm affinity estimate (log intensity, higher = more binding, comparable within an allelic series)

Sequence: GAACTGGC
- binding signal (NKX2-4 [1]): 9.51 upbm affinity estimate (log intensity, higher = more binding, comparable within an allelic series)
- binding signal (NKX2-4 [2]): 9.49 upbm affinity estimate (log intensity, higher = more binding, comparable within an allelic series)
- binding signal (NKX2-4 [3]): 9.54 upbm affinity estimate (log intensity, higher = more binding, comparable within an allelic series)
- binding signal (NKX2-4 [4]): 9.65 upbm affinity estimate (log intensity, higher = more binding, comparable within an allelic series)

Sequence: CAGCCCAG
- binding signal (NKX2-4 [1]): 9.47 upbm affinity estimate (log intensity, higher = more binding, comparable within an allelic series)
- binding signal (NKX2-4 [2]): 9.32 upbm affinity estimate (log intensity, higher = more binding, comparable within an allelic series)
- binding signal (NKX2-4 [3]): 9.45 upbm affinity estimate (log intensity, higher = more binding, comparable within an allelic series)
- binding signal (NKX2-4 [4]): 9.54 upbm affinity estimate (log intensity, higher = more binding, comparable within an allelic series)

Sequence: AGAGTGAG
- binding signal (NKX2-4 [1]): 11.5 upbm affinity estimate (log intensity, higher = more binding, comparable within an allelic series)
- binding signal (NKX2-4 [2]): 11.6 upbm affinity estimate (log intensity, higher = more binding, comparable within an allelic series)
- binding signal (NKX2-4 [3]): 11.4 upbm affinity estimate (log intensity, higher = more binding, comparable within an allelic series)
- binding signal (NKX2-4 [4]): 11.6 upbm affinity estimate (log intensity, higher = more binding, comparable within an allelic series)

Sequence: CCTCTTCA
- binding signal (NKX2-4 [1]): 12.5 upbm affinity estimate (log intensity, higher = more binding, comparable within an allelic series)
- binding signal (NKX2-4 [2]): 12.8 upbm affinity estimate (log intensity, higher = more binding, comparable within an allelic series)
- binding signal (NKX2-4 [3]): 12.4 upbm affinity estimate (log intensity, higher = more binding, comparable within an allelic series)
- binding signal (NKX2-4 [4]): 13 upbm affinity estimate (log intensity, higher = more binding, comparable within an allelic series)

Sequence: CGCCCTGA
- binding signal (NKX2-4 [1]): 9.84 upbm affinity estimate (log intensity, higher = more binding, comparable within an allelic series)
- binding signal (NKX2-4 [2]): 9.84 upbm affinity estimate (log intensity, higher = more binding, comparable within an allelic series)
- binding signal (NKX2-4 [3]): 9.83 upbm affinity estimate (log intensity, higher = more binding, comparable within an allelic series)
- binding signal (NKX2-4 [4]): 9.87 upbm affinity estimate (log intensity, higher = more binding, comparable within an allelic series)

Sequence: ATCACACC
- binding signal (NKX2-4 [1]): 9.96 upbm affinity estimate (log intensity, higher = more binding, comparable within an allelic series)
- binding signal (NKX2-4 [2]): 9.93 upbm affinity estimate (log intensity, higher = more binding, comparable within an allelic series)
- binding signal (NKX2-4 [3]): 9.81 upbm affinity estimate (log intensity, higher = more binding, comparable within an allelic series)
- binding signal (NKX2-4 [4]): 9.96 upbm affinity estimate (log intensity, higher = more binding, comparable within an allelic series)

Sequence: ACAATGAG
- binding signal (NKX2-4 [1]): 11.4 upbm affinity estimate (log intensity, higher = more binding, comparable within an allelic series)
- binding signal (NKX2-4 [2]): 11.5 upbm affinity estimate (log intensity, higher = more binding, comparable within an allelic series)
- binding signal (NKX2-4 [3]): 11.3 upbm affinity estimate (log intensity, higher = more binding, comparable within an allelic series)
- binding signal (NKX2-4 [4]): 11.4 upbm affinity estimate (log intensity, higher = more binding, comparable within an allelic series)

Sequence: CACGCACG
- binding signal (NKX2-4 [1]): 9.72 upbm affinity estimate (log intensity, higher = more binding, comparable within an allelic series)
- binding signal (NKX2-4 [2]): 9.75 upbm affinity estimate (log intensity, higher = more binding, comparable within an allelic series)
- binding signal (NKX2-4 [3]): 9.72 upbm affinity estimate (log intensity, higher = more binding, comparable within an allelic series)
- binding signal (NKX2-4 [4]): 9.75 upbm affinity estimate (log intensity, higher = more binding, comparable within an allelic series)

Sequence: GCTGTGCA
- binding signal (NKX2-4 [1]): 9.63 upbm affinity estimate (log intensity, higher = more binding, comparable within an allelic series)
- binding signal (NKX2-4 [2]): 9.66 upbm affinity estimate (log intensity, higher = more binding, comparable within an allelic series)
- binding signal (NKX2-4 [3]): 9.61 upbm affinity estimate (log intensity, higher = more binding, comparable within an allelic series)
- binding signal (NKX2-4 [4]): 9.6 upbm affinity estimate (log intensity, higher = more binding, comparable within an allelic series)

Sequence: AAAGTACT
- binding signal (NKX2-4 [1]): 12.4 upbm affinity estimate (log intensity, higher = more binding, comparable within an allelic series)
- binding signal (NKX2-4 [2]): 12.8 upbm affinity estimate (log intensity, higher = more binding, comparable within an allelic series)
- binding signal (NKX2-4 [3]): 12.3 upbm affinity estimate (log intensity, higher = more binding, comparable within an allelic series)
- binding signal (NKX2-4 [4]): 12.8 upbm affinity estimate (log intensity, higher = more binding, comparable within an allelic series)

Sequence: GTACTCAA
- binding signal (NKX2-4 [1]): 12.6 upbm affinity estimate (log intensity, higher = more binding, comparable within an allelic series)
- binding signal (NKX2-4 [2]): 13 upbm affinity estimate (log intensity, higher = more binding, comparable within an allelic series)
- binding signal (NKX2-4 [3]): 12.5 upbm affinity estimate (log intensity, higher = more binding, comparable within an allelic series)
- binding signal (NKX2-4 [4]): 13.1 upbm affinity estimate (log intensity, higher = more binding, comparable within an allelic series)

Sequence: CCGCCACG
- binding signal (NKX2-4 [1]): 9.92 upbm affinity estimate (log intensity, higher = more binding, comparable within an allelic series)
- binding signal (NKX2-4 [2]): 9.9 upbm affinity estimate (log intensity, higher = more binding, comparable within an allelic series)
- binding signal (NKX2-4 [3]): 9.94 upbm affinity estimate (log intensity, higher = more binding, comparable within an allelic series)
- binding signal (NKX2-4 [4]): 9.94 upbm affinity estimate (log intensity, higher = more binding, comparable within an allelic series)

Sequence: CCGGTAAC
- binding signal (NKX2-4 [1]): 9.94 upbm affinity estimate (log intensity, higher = more binding, comparable within an allelic series)
- binding signal (NKX2-4 [2]): 9.84 upbm affinity estimate (log intensity, higher = more binding, comparable within an allelic series)
- binding signal (NKX2-4 [3]): 9.9 upbm affinity estimate (log intensity, higher = more binding, comparable within an allelic series)
- binding signal (NKX2-4 [4]): 9.93 upbm affinity estimate (log intensity, higher = more binding, comparable within an allelic series)

Sequence: ACCATTAG
- binding signal (VENTX): 11.7 upbm affinity estimate (log intensity, higher = more binding, comparable within an allelic series)

Sequence: TAATGTGA
- binding signal (VENTX): 10.5 upbm affinity estimate (log intensity, higher = more binding, comparable within an allelic series)

Sequence: ACAAGTAC
- binding signal (NKX2-6 [5]): 11.6 upbm affinity estimate (log intensity, higher = more binding, comparable within an allelic series)

Sequence: AAGTGGAA
- binding signal (NKX2-6 [5]): 11.6 upbm affinity estimate (log intensity, higher = more binding, comparable within an allelic series)
- binding signal (NKX2-6 [6]): 13.3 upbm affinity estimate (log intensity, higher = more binding, comparable within an allelic series)

Sequence: CCCGGTGC
- binding signal (PROP1 [7]): 6.92 upbm affinity estimate (log intensity, higher = more binding, comparable within an allelic series)
- binding signal (PROP1 [8]): 6.73 upbm affinity estimate (log intensity, higher = more binding, comparable within an allelic series)
- binding signal (PROP1 [9]): 6.51 upbm affinity estimate (log intensity, higher = more binding, comparable within an allelic series)
